Among all 310,000 compounds or so, about 1,200 (0.39%) were called active. No rule for the calls is given here. Not all results are given here. Potency and affinity values are given separately.

A word on the inhibition: it is the change of the read-out against control, counted positive when it falls.

For the assay, the target named is Large T antigen (Simian virus 40) (UniProt P03070). The assay can be described thus: SV40 large T antigen inhibitors, biochemical (AID 1903). The settings on record: SV40 large T antigen ATPase/helicase inhibition assay; at 20 µM; stronger effect = higher value.
Chain of Large T antigen (Simian virus 40) (P03070 whole entry, looked up): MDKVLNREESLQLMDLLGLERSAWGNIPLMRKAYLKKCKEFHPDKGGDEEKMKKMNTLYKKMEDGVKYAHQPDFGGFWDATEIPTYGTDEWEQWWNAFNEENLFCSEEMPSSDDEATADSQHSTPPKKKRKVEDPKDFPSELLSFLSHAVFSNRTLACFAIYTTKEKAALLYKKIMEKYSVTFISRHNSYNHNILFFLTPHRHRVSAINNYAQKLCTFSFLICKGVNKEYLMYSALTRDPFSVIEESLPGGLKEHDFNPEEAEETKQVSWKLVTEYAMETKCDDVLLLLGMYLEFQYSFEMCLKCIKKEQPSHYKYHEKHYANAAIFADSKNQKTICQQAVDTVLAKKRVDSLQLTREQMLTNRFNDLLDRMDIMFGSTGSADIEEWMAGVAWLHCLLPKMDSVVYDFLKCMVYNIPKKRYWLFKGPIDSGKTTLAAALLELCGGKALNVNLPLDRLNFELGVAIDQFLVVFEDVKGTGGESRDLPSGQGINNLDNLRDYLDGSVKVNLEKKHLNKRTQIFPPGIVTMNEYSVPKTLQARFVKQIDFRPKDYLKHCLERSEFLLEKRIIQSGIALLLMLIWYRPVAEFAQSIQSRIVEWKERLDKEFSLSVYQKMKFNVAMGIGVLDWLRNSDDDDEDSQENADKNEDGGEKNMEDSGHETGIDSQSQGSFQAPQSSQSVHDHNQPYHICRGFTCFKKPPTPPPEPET
Consider `Cc1ccc(NS(=O)(=O)c2ccc(CCC(=O)NCCCOC(C)C)cc2)cc1`, for which the inhibition is 5.53% (inactive). On to `COc1ccc(S(=O)(=O)c2nnn(-c3cccc(OC)c3)c2N)cc1`, for which the inhibition was 22.2% (inactive). Regarding `O=[N+]([O-])c1ccc(-n2cccc2/C=N/Nc2nc(N3CCCCC3)nc(N3CCCCC3)n2)cc1`, the inhibition was 9.66% (inactive). For `O=C(CNC(=O)c1ccccc1F)OCC(=O)N1CCCCC1`, the inhibition was 7.93% (inactive). On to `Cc1cc(C)c(S(=O)(=O)c2ccccc2C)c(N(C)C)n1`, for which the inhibition was 21.5% (inactive). For `COc1cc(/C=C2\SC(=S)N(CCC(=O)Nc3ccc(O)cc3)C2=O)cc(OC)c1OC`, the inhibition is 5.27% (inactive). With `O=C(Nc1ccc2c(c1)OCO2)c1ccc(NC2CC2)c([N+](=O)[O-])c1` the figure was 12.5% (inactive). As to `CCn1c(-c2nn(-c3ccccc3)ccc2=O)n[nH]c1=S`, the inhibition is 9.69% (inactive). As for `COc1ccc(NS(=O)(=O)c2cccc(C(=O)NCC(c3ccccc3OC)N3CCCC3)c2)cc1` (configuration not stated), the inhibition was 5.32% (inactive). `O=C(C1CC1)N1CCN(c2ccc([N+](=O)[O-])cc2)CC1`: the inhibition was 12.1% (inactive). With `COc1ccc(N2CCN(C(=O)COC(=O)CCOc3ccc(C)cc3)CC2)cc1` the figure was 10.6% (inactive); with `COc1ccc(C(=O)NCC(=O)N2CCN(c3ccc(Cl)cc3)CC2)cc1`, 10.9% (inactive); with `Cc1ccc(OCCCC(=O)N2CCOCC2)cc1`, 0.37% (inactive). With `COc1ccc(OCC(=O)N2CCN(c3cccc(C(F)(F)F)c3)CC2)cc1`, the inhibition was 17% (inactive). For `O=C(COc1cccc(C(F)(F)F)c1)N1CCN(c2ccccc2O)CC1`, the inhibition is 22.7% (inactive). With `COc1cc(OC)cc(C(=O)NCC(=O)N2CCCCC2)c1`, the inhibition was 4.74% (inactive).

In the case of `O=C(C1CC1)N1CCN(c2ccc(F)cc2)CC1`, the inhibition is 2.25% (inactive). Consider `c1ccc(Nc2nc(-c3ccccc3)ns2)cc1`, for which the inhibition was -2.89% (inactive).

`CSc1nnc2c(n1)OC(c1cccn1C)N(C(C)=O)c1ccccc1-2` (configuration not stated): the inhibition was 15.3% (inactive).

For `Cn1cnc(S(=O)(=O)NCc2ccccc2)c1`, the inhibition was 6.21% (inactive). Consider `Cc1ccc(C(=O)Nc2ccc(S(=O)(=O)N3CCOCC3)cc2)cc1C`, for which the inhibition was 0.36% (inactive). `O=C(CNC(=O)c1ccc(Br)cc1)OCC(=O)c1ccccc1`: the inhibition is 11.9% (inactive). For the compound `Cc1ccc(C(=O)NCC(=O)N2CCN(c3ncccn3)CC2)s1`, the inhibition was -1.43% (inactive). With `O=C(NCc1ccco1)C(c1ccncc1)N(C(=O)Cc1cccs1)c1ccccc1` (configuration not stated) the figure was 7.67% (inactive); with `Cc1cccc(Nc2ncc3c(n2)CC(C)CC3=O)c1` (configuration not stated), 7.64% (inactive). In the case of `CCOc1ccccc1NC(=S)N1CCN(c2ccccc2)CC1`, the inhibition is 3.57% (inactive). Consider `CCOc1ccccc1NC(=S)N1CCN(c2ccc(OC)cc2)CC1`, for which the inhibition was 7.58% (inactive).

The values are drawn from PubChem BioAssay AID1903 (Southern Research Specialized Biocontainment Screening …, 2009).
